Laboratory results from PubChem BioAssay AID952 (NMMLSC, 2007).
About 45 (0.02%) of roughly 190,000 compounds were called active. Cut-off read from the data, not from the text of the source: active = inhibition above about 40%. Not all results are given here.

Target: Bcl-2-like protein 2 (Homo sapiens) (UniProt Q92843)
Assay: inhibitors of Bim binding to Bcl-W, primary screen, biochemical, multiplexed, bead-based flow cytometry (AID 952);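 note: 0% = bound tracer without compound and 100% = peptide blocker; higher means less fluorescent Bim peptide bound to Bcl-W beads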
Conditions: Bim peptide-Bcl-W binding, at 10 µM, stronger effect = higher value

Sequence of Bcl-2-like protein 2 (Homo sapiens) (Q92843 whole entry, looked up): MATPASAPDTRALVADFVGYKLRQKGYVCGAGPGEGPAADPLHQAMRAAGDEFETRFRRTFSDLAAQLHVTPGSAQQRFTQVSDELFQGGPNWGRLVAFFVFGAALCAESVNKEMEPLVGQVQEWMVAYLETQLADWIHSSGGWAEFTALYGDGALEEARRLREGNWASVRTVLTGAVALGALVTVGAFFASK

inhibition, inactive:
CCOC(=O)NN1C(=O)c2ccccc2NC1c1cccc(O)c1 (centres undefined) 0%
CCOC(=O)c1c(/N=C/C2C(=O)CC(C)(C)CC2=O)sc(C)c1C 2%
COc1ccc(Cl)cc1C(=O)NNC(=S)NC1CCCC1 1%
Cc1cc(N2CCOCC2)nc(-c2ccc(Br)cc2)n1 -3%
OCC(O)CN(c1ccccc1)c1ccccc1 (centres undefined) -1%
O=C(CNC1CCCCC1)NCC1(c2ccccc2)CCCC1 0%
COCCn1c(Cc2cccn2C)nnc1SCC(=O)Nc1nccs1 2%
COc1cc(CNC2CCCC2)c(Br)cc1OCc1ccccc1 -3%
O=C(NCCN1CCOCC1)c1cc(Sc2cccc(Cl)c2)nc2ccccc12 -3%
CCN1CCN(CC(=O)c2cc(OC)c(OC)c(OC)c2)CC1 -1%
O=C(Cc1ccc(F)cc1)N1CCN=C1SCc1cccc([N+](=O)[O-])c1 -1%
CCN(CC)CCNS(=O)(=O)c1ccc(/C=C/C(=O)O)cc1 -2%
C=CCc1ccc(OCC(O)CN2CCN(Cc3ccccc3)CC2)c(OC)c1 (centres undefined) -2%
Cn1c(N)c(C(=O)COC(=O)c2cnc(Cl)c(Cl)c2)c(=O)n(C)c1=O 0%
Cc1ccc(NC(=O)CSc2nnc(CNC(=O)c3ccccc3F)o2)cc1 2%
O=[N+]([O-])c1ccc(N2CCNCC2)cc1NCc1cccnc1 0%
CCOC(=O)c1cc(-c2ccc(F)cc2)n(CC(=O)NCc2ccccn2)c1C 0%
CCOC(=O)N1CCN(CCC(=O)Nc2cc(OC)ccc2OC)CC1 1%
C=CCNC(=O)COC(=O)c1ccccc1C(=O)N(C)C1CCCCC1 0%
COc1ccccc1N1CCN(C(=O)C(=O)N/N=C/c2ccccc2F)CC1 -3%
COc1ccc(C(=O)CSc2nc(C)cc(C)n2)cc1[N+](=O)[O-] -1%
CC(C)Oc1ccc(Cc2n[nH]c(=S)n2Cc2ccccc2)cc1Cl -7%
CC1CCCN(CC(O)COCc2ccccc2)C1 (centres undefined) 1%
CCCC(NC(=O)c1ccco1)c1nc2ccccc2[nH]1 (centres undefined) -5%
C=CCn1c(SCc2cccc(F)c2)nc2cc(C(=O)N3CCC(C(N)=O)CC3)ccc2c1=O -2%
CN(CCOc1ccccc1)Cc1nc2cc(Cl)ccc2c(=O)[nH]1 0%
CC1CC(C)CN(S(=O)(=O)c2ccc(C(=O)NN3CCOCC3)cc2)C1 (centres undefined) 1%
COc1ccc2c(c1)C(SCC(=O)NCc1ccccc1)CC(C)(C)O2 (centres undefined) -4%
COC(=O)CCNC(=O)c1ccc2[nH]c(C)c(C)c2c1 1%
Cc1ccc(NC(=O)CSc2nnc(COc3ccccc3C)o2)cc1 -1%
COC(=O)CC(=O)N1CCN(c2ccc(Cl)c(Cl)c2)CC1 4%
CSCc1ccc(C(=O)Nc2cc(C)cc(C)c2)cc1 -5%
CCN1CCN(CC(=O)Nc2sc3c(c2C#N)CCC3)CC1 3%
CCOc1cnc(C(=O)NNC(=O)c2ccccc2Br)o1 0%
COc1ccc(-c2csc(NC(=O)COC(=O)c3ccc(Br)o3)n2)cc1 -1%
O=C(CCSc1ccccc1)N1CCN(c2ccccc2F)CC1 -2%
O=C(CCCc1ccccc1)NCc1ccccc1 -1%
COc1cc(/C=C/C2=CC(C)(C)NC(=S)N2)cc(OC)c1OC 0%
CCCCN(CC)C(=O)c1ccccc1Oc1ccccc1 -2%
